E coli growth-1: inhibitors of Escherichia coli growth; OD600, 23 h; stronger effect = lower value; OD600 absorbance (test concentration not listed); 330,000 tested, 0.21% active; AID 1053175;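 active = OD600 absorbance below the run mean of sample wells minus 3.6 SD, in any replicate, cut at about 0.56 in these data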
AddAB inh: less growth of phage-infected E. coli with AddAB | 330,000 tested, 0.29% active | E. coli expressing H. pylori AddAB, absorbance growth | AID 435030 | inhibition, % at 11.9 µM; in the data active = inhibition above about 12%
phage Ecoli inh: E. coli growth loss with phage present | growth absorbance | inhibition, % at 11.9 µM | 360,000 tested, 0.26% active; in the data active = inhibition above about 11%
Tat export inh: inhibitors of E. coli Tat protein transport; 340,000 tested, 0.036% active; inhibition, % at 10 µM; E. coli MC4100 TorA-mCherry Tat export, fluorescence;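 active = mean replicate inhibition at least 50% and at least half of replicates individually reaching 50%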;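 also: exported cargo escapes ClpAP degradation while cytoplasmic cargo is degraded and loses fluorescence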
E coli growth-2: counter-screen for AddAB inhibitors: E. coli growth inhibition | AID 449728 | inhibition, % at 11.9 µM | E. coli V3065 growth, OD600 absorbance, 18 h | 330,000 tested, 0.27% active;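 active = inhibition above the campaign's mean inhibition across all tested compounds plus 3 SD, cut at about 9.9% in these data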;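 also: uninfected addAB+ strain grown without phage in ampicillin broth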
RecBCD conf: growth loss of phage-infected V66 E. coli, RecBCD confirmation screen; 890 tested, 45% active; shares compounds with phage Ecoli inh; inhibition, % at 11.9 µM; E. coli V66 + T4 2- phage, growth OD;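 active = mean inhibition over triplicates exceeding the hit threshold derived in the original primary screen, cut at about 11% in these data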
Ecoli viability: counter-screen for RecBCD inhibitors: inhibitors of bacterial viability. shares compounds with phage Ecoli inh. E. coli viability, absorbance (OD) growth. inhibition, % at 11.9 µM. 890 tested, 29% active. AID 651983; in the data active = inhibition above about 20%;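 also: E. coli strain V66 grown with compound alone and no phage infection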
AddAB phage OD: growth loss of phage-infected AddAB E. coli, RecBCD counter-screen; E. coli expressing H. pylori AddAB + T4 phage, OD growth; gene 2 mutant T4, recBCD-deleted host; shares compounds with phage Ecoli inh; 890 tested, 45% active; AID 651984; inhibition, % at 11.9 µM;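 active = mean inhibition above the solvent-only control wells' mean plus 3 SD, cut at about 22% in these data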;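 also: higher means less bacterial growth from phage killing when AddAB is blocked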
Hits are given with their value; . = inactive; / = no result given. A selection: hits, their analogues and other compounds. The true share with any hit is near 0.51%.

SMILES	E coli growth-1	AddAB inh	phage Ecoli inh	Tat export inh	E coli growth-2	RecBCD conf	Ecoli viability	AddAB phage OD
CCOc1c(Br)cc(CNc2ccc(N3CCOCC3)cc2)cc1OC	.	.	98	.	.	.	.	.
Cc1ccc(-c2[nH]c3cc(C(=O)NCCCn4ccnc4)ccc3c(=O)c2O)cc1	.	.	11	.	.	.	.	.
CN1CCN(C(=O)/C=C/c2ccc([N+](=O)[O-])o2)CC1	0.43	/	17	.	/	12	.	82
CC(C)OC(=O)c1ccc(NC(=O)CSc2nc3ncccc3[nH]2)cc1	.	.	11	.	.	.	.	.
O=C(NN=Cc1ccoc1)c1cc(O)cc(O)c1	.	/	/	/	/	/	/	/
Cc1ccc(C(=O)Cn2c(=N)n(N)c3ccccc32)cc1	.	.	82	.	.	.	.	.
C=Cc1cnc([N+](=O)[O-])n1C	/	/	29	/	/	19	21	97
FC(F)(F)Sc1ccc(NC(=S)NCc2ccccc2)cc1	.	.	13	.	10	.	.	.
CCc1noc(C)c1C(=O)OCC(=O)Nc1ccc2c(c1)OCO2	.	.	12	.	.	.	.	.
Cc1ccc(NCCN(C)C)c2c(=O)c3cc(O)ccc3sc12	/	/	.	.	/	/	/	/
CCn1cc(C(=O)O)c(=O)c2cc(F)c(N3CCNCC3)nc21	0.059	/	102	62	/	102	103	102
CC1CC(=NNC(=S)NC(C)C)CC(C)(C)C1 (stereo not given)	.	/	/	/	/	/	/	/
CCCN=C1CC(C)(C)CC(=O)/C1=C(\O)CCCN1C(=O)c2ccccc2C1=O	.	/	/	/	/	/	/	/
COc1ccccc1NC(=S)NC(NC(=O)c1ccco1)C(Cl)(Cl)Cl (stereo not given)	.	.	11.4	.	.	.	.	.
Fc1ccc(C=NNc2nc(-c3cccnc3)nc3ccccc23)cc1	.	/	/	/	/	/	/	/
COc1ccc(C(=O)N/N=C(\C)c2ccccn2)cc1OC	/	.	.	.	.	/	/	/
CCOc1ccc(C(=O)/C=C/c2ccc(OC)c(OC)c2)cc1	.	.	.	.	.	/	/	/
Oc1ccc(C[C@@H]2CNCCN2CCc2cc(C(F)(F)F)cc(C(F)(F)F)c2)cc1	/	.	.	.	.	/	/	/
CC(=O)NC(c1ccccc1)c1cc([N+](=O)[O-])c2cccnc2c1O (stereo not given)	.	.	.	.	.	/	/	/
N#Cc1ccc(-c2nc3ccc(Br)cc3c(=O)n2O)cc1	.	.	.	.	.	/	/	/
CCN1C(Nc2ccccc2)=NCC1C (stereo not given)	.	/	/	/	/	/	/	/
COC(=O)c1ccc(NC(=O)Nc2ccc(F)c(Cl)c2)cc1	.	.	11.8	.	10.1	.	.	.
Fc1ccc(NC(=S)NC2CCN(Cc3ccccc3)CC2)cc1	.	.	.	.	.	/	/	/
C=CCc1cccc(/C=N/NC(=O)CCCNc2ccc(C)cc2)c1O	/	.	12	.	.	.	.	.
O=C(Nc1cccc([N+](=O)[O-])c1)c1ccc([N+](=O)[O-])o1	/	/	20	/	/	15	.	90
SMILES	E coli growth-1	AddAB inh	phage Ecoli inh	Tat export inh	E coli growth-2	RecBCD conf	Ecoli viability	AddAB phage OD
Cc1cccc(NC(=O)COC(=O)c2c(-c3ccccc3)noc2C)c1	/	/	13	/	/	.	.	.
O=C(O)c1cn(-c2ccc(F)cc2)c2cc(N3CCNCC3)c(F)cc2c1=O	/	/	99	114	/	102	103	103
COC(=O)C1=C(C)N(Cc2ccccc2C(F)(F)F)C(=NCc2ccccc2)NC1c1ccc(C(F)(F)F)cc1 (stereo not given)	/	/	13.3	/	/	.	.	.
CN(C)c1ccc(/C=C/c2cccc[n+]2[O-])cc1	/	.	.	.	.	/	/	/
CC(C)C[C@@H]1CN=C(N)N1C[C@@H]1CCCN1C[C@H](C)N1C[C@@H](Cc2ccccc2)N(CCc2ccc(Cl)c(Cl)c2)C1=N	/	.	/	.	.	/	/	/
Nc1nc(=O)n(C2CC(O)C(CO)O2)cc1Cl (stereo not given)	/	/	12	/	/	.	.	38
CC(C)(C)/C(O)=C(/C#N)c1nc2ccccc2[nH]1	/	.	.	.	.	/	/	/
COc1ccc(N(CC(=O)Nc2cccc(C)c2C)S(=O)(=O)c2c(C)[nH]c(=O)[nH]c2=O)cc1	.	.	100.2	.	.	.	.	.
Cc1cc(OC(F)F)ccc1NC(=O)Nc1ccc([N+](=O)[O-])cc1	.	.	13.0	.	.	.	.	.
COc1cc(C=NNC(=O)CSc2nc3ccccc3n2C)cc(OC)c1OC	.	/	/	/	/	/	/	/
C#Cc1ccc(C2C=C(C(=O)N3CCOCC3)OC(OCCCCO)C2)cc1 (stereo not given)	.	/	/	/	/	/	/	/
CCOc1ccc2c(c1)S/C(=C\c1cccs1)C(=O)N2	.	.	53.8	.	.	.	.	.
O=C(Nc1ccccc1)Nc1ccc2snnc2c1	.	.	.	.	.	/	/	/
CC(=NNC(=S)Nc1cccc(C)c1)c1ccccn1	/	/	14	.	/	16	.	.
C=CC(CC(C)C)N(Cc1ccccc1)S(=O)(=O)N(Cc1ccc(OC)cc1)C(C=C)CC(C)C (stereo not given)	.	/	/	/	/	/	/	/
CCOC(=O)CC1c2cc(C(F)(F)F)ccc2S(=O)(=O)N1Cc1ccccc1 (stereo not given)	.	/	/	/	/	/	/	/
COc1ccc2cc(C(=O)N/N=C/c3sc4ccccc4c3O)ccc2c1	/	.	23	.	12	14	.	.
NC(=S)NN=Cc1nccc2ccccc12	0.459	/	20.7	.	/	28.9	38.9	31.8
CCOC(=O)CC1c2cc(F)ccc2S(=O)(=O)N1c1cccc(OC)c1 (stereo not given)	.	/	/	/	/	/	/	/
Cc1c(NC(=O)COc2cccc(F)c2)c(=O)n(-c2ccccc2)n1C	.	.	.	.	.	/	/	/
FC(F)Sc1ccc(NC(=S)NCC2CCCCC2)cc1	.	.	13	.	.	.	.	.
CCOc1ccc(NC(=O)C2CCCN(S(=O)(=O)c3cnc[nH]3)C2)cc1 (stereo not given)	.	.	/	.	.	/	/	/
Cc1ccc2nc(C)cc(C(=O)NN=Cc3ccncc3)c2c1	.	/	/	/	/	/	/	/
CC1CN(N=Cc2ccc([N+](=O)[O-])o2)C(=N)O1 (stereo not given)	0.065	/	46	.	/	85	102	103
COc1ccc(C=NNC(=O)C2COc3ccccc3O2)cc1O (stereo not given)	.	/	/	/	/	/	/	/
SMILES	E coli growth-1	AddAB inh	phage Ecoli inh	Tat export inh	E coli growth-2	RecBCD conf	Ecoli viability	AddAB phage OD
Cc1ccc(C=NNC(=O)CSc2nnc(-c3ccc(Cl)cc3)n2-c2ccc(Cl)cc2)o1	.	/	/	/	/	/	/	/
COc1ccc(-c2oc3cccnc3c2C=Cc2ccc(OC)c(OC)c2)cc1	.	/	/	/	/	/	/	/
O=c1c(O)c(-c2cccs2)oc2ccc(Cl)cc12	.	.	14	.	.	.	.	.
CCOc1ccc(CNc2ccc3c(c2)nc(C)n3C)cc1	.	.	.	.	.	/	/	/
Cc1cc(Nc2ccccc2)nc(NCc2ccccc2)n1	.	.	.	.	.	/	/	/
CCn1cc(C(=O)O)c(=O)c2cc(F)c(N3CCN(S(=O)(=O)c4ccc(Br)cc4)CC3)cc21	/	.	/	/	.	/	/	/
COc1ccc(S(=O)(=O)NN=Cc2ccc3c(c2)OCO3)c(OC)c1	.	/	/	/	/	/	/	/
CC1CC1C(=O)Nc1nc(-c2ccc(Cl)s2)cs1 (stereo not given)	.	.	.	.	.	/	/	/

Assay outcomes from PubChem BioAssay.
